Records with an inconclusive call do not appear. Entries that show only a call come without a potency. Active and inactive are the calls of the source. The call rests on the fitted dose curve; in most records, active means well fitted inhibition curve with a large enough effect; inconclusive means small, poorly fitted or top-dose-only effect; inactive means flat fitted curve, though single readings scatter.
Test: High Content Imaging Cell-Based qHTS for Inhibitors of the mTORC1 Signaling Pathway in MEF (Tsc2-/-, p53-/-) Cells (AID 2666);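 further: percent of cells scored positive for phospho-rpS6 Ser235/236 immunostaining by imaging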
Conditions: series mostly up to 38.3 µM
Description: NIH Molecular Libraries Probe Production Centers Network [MLPCN]
NIH Chemical Genomics Center [NCGC]
Assay Submitter (PI): Blenis, John; Hoffman, Greg; Harvard University
NCGC Assay Overview: Thee mammalian target of rapamycin (mTOR) is an intracellular serine/threonine kinase Aberrant regulation of mTOR signaling plays a causative role in a number of human diseases, including cancer, benign tumors such as lymphangioleiomyomatosis (LAM) and Tuberous Sclerosis Complex (TSC), and metabolic diseases such as diabetes and obesity. This project aims to identify inhibitors of ribosomal protein S6 (rpS6) phosphorylation. The phosphorylation of rpS6 is a key event downstream of mTOR activation. The assay uses a phospho-specific antibody of phospho-rpS6 to detect inhibitors of mTOR activation. Mutations in the Tsc1 and Tsc2 genes are the underlying genetic lesions responsible for TSC, causing constitutive activation of the mTORC1 pathway and leading to profound effects on cell metabolism. Aberrant metabolism in cancer has recently received significant attention as a target to develop therapeutic agents in the treatment of cancer1. As Tsc2-/- cells have lost the ability to respond to energy and growth factor deprivation, these cells are unable to properly down regulate cellular biosynthetic processes in response to metabolic stress, and are thus extremely sensitive to glucose deprivation-induced death.2 A central goal of this project is to explore the unique cell survival and metabolic properties of cells with Tsc1 or Tsc2 by screening for compounds that selectively target the Tsc2-/- MEFs by screening both Tsc2-/- and WT MEF cell lines. We hope to better understand these aspects of TSC physiology in order to exploit them for therapeutic benefit.
NCGC IN Cell Assay Protocol:
For quantitative high throughput analysis of mTORC1 signaling, we developed a cell-based assay for immuno-fluorescence based detection of rpS6 phosphorylation on the Acumen Explorer that will be used a platform for the primary small molecule screen. Mouse embryonic fibroblasts (MEFs) are cultured in 1536-well plates using DMEM + 10% FBS. Twenty-four hrs after plating, test compounds (solubilized in DMSO) are delivered and incubated with the cells for 24 hrs at 37 degree Celsius. Following the incubation, media with compound is aspirated and the cells are fixed in 4% paraformaldehyde (PFA) containing PBS + 0.2% TX-100. Next, PFA is aspirated, cells are washed two times with PBS plus 0.2% TX-100 and the cells are blocked for 1 hr at room temperature (blocking buffer: LiCOR Blocking Buffer plus 0.2% TX-100). This is followed by aspiration and staining with Alexa-488 conjugated-phospho-rpS6 Ser235/236 antibody for 2 hours at room temperature (Cell Signaling Technology # 4803, 1:50 dilution in blocking buffer). Cells are washed two times with PBS plus 0.2% TX-100, and stained with 10 uM propidium iodide (PI) for 20-25 minutes for cell number measurement (1:500 dilution of Hoescht staining is also added for IN Cell imaging). Active wells which are selected (based on Acumen results) are imaged on the IN Cell 1000 (GE Healthcare) using the D360/40X and HQ480/40X excitation filters for the Hoechst and Alexa-488 cytoplasmic stains, respectively. The fluorescence emission filters used were HQ460/40M and HQ535/50M for the Hoechst and Alexa-488 cytoplasmic stains, respectively. The normalized phospho-S6 staining is calculated as the ratio of […] for the single concentration rapamycin control ([…] nM) and DMSO columns. […] Inhibition of the pathway is defined based on the normalized phospho-S6 intensity in rapamycin treated cells. Each treatment is reported as the % positive cells in the well, where thresholds are defined by selecting wells with the highest and lowest signal and differentiating between the % non-active and % active populations. […]

SMILES | Potency
N=C(N)c1ccc(OCCCCCOc2ccc(C(=N)N)cc2)cc1 (tested in a mixture with another compound) | inactive
O=C(O)C1CN(CCCP(=O)(O)O)CCN1 (stereo not given) | inactive
Cc1nc(N=Nc2cc(S(=O)(=O)O)c3cc([N+](=O)[O-])cc(S(=O)(=O)O)c3c2)c(COP(=O)(O)O)c(C=O)c1O | inactive
OC[C@H]1NC[C@@H](O)[C@@H]1O | inactive
COCc1nc2c([nH]1)c(=O)n(C)c(=O)n2CC(C)C | inactive
COc1ccccc1N1CCN(CCN(C(=O)c2ccc(F)cc2)c2ccccn2)CC1 | inactive
COc1cc(CC(=O)O)ccc1O | inactive
Cn1cc(C(F)(F)F)nc1-c1ccc(OCC(O)CNCCOc2ccc(O)c(C(N)=O)c2)cc1 (stereo not given) | inactive
CCCCCCCCCC[Si](C)(C)CCC(=O)NC(Cc1ccc(C)cc1)c1ccccc1 (stereo not given) | inactive
O=C(O)C1CCNCC1 | inactive
C[C@H](NC(=O)/C(C#N)=C/c1ccc(O)c(O)c1)c1ccccc1 | inactive
Nc1ccc(-c2nc3ccc(-c4nc5ccc(N)cc5[nH]4)cc3[nH]2)cc1 | inactive
Oc1ccc(Cn2cc[nH]c2=S)cc1 | inactive
NC(N)=NC(N)=Nc1cccc(Cl)c1 | inactive
CCN(CC)CCOC(=O)c1cc(Cl)c(N)cc1OC | inactive
CCCn1c(=O)c2[nH]c(-c3ccc(S(=O)(=O)O)cc3)nc2n(CCC)c1=O | inactive
CNCCNS(=O)(=O)c1cccc2cnccc12 | inactive
N[C@@H](Cc1c[nH]c2ccccc12)C(=O)O | inactive
NC1(C(=O)O)CCc2cc(C(=O)O)ccc21 (stereo not given) | inactive
CN(CC[C@@H](Oc1ccc(C(F)(F)F)cc1)c1ccccc1)CC(=O)O | inactive

SMILES | Potency
N[C@H](C(=O)O)c1cc(O)cc(O)c1 | inactive
Oc1ccc(/C=C/c2ccc(/C=C/c3ccc(O)cc3)c(Br)c2)cc1 | inactive
NC(N)=[N+]1CCc2ccccc2C1 | inactive
COc1cc(C(O)CO)ccc1O (stereo not given) | inactive
O=S(=O)(c1cccc2c(Cl)cccc12)N1CCCNCC1 | inactive
NCC(O)c1ccc(O)c(O)c1 (stereo not given) | inactive
N#C/C(=C\c1ccc(O)c(O)c1)C(=O)NCCc1ccccc1 | inactive
CC(=O)NNC(=O)N1Cc2ccccc2Oc2ccc(Cl)cc21 | inactive
O=[N+]([O-])c1cccc2cn[nH]c12 | inactive
CN(C)CCC(c1ccc(Br)cc1)c1ccccn1 (stereo not given) | inactive
N=C(N)c1ccc(N)cc1 | inactive
CN(C)CCCc1cc(C(=O)Nc2ccc(-c3ccncc3)cc2)ccc1O | inactive
CN1Cc2sccc2C(c2ccc(O)c(O)c2)C1 (stereo not given) | inactive
NCCCCN | inactive
Cc1nc(N=Nc2ccc(C(=O)O)cc2)c(COP(=O)(O)O)c(C=O)c1O | inactive
c1ccc2c(c1)CC(N1CCN(c3cccc4c3OCCO4)CC1)C2 | inactive
C#CCn1c(=O)c2c(ncn2C)n(C)c1=O | inactive
O=c1[nH]c2ccccc2c2ccccc12 | inactive
NC(=O)CC[C@H](N)C(=O)O | inactive
Cn1cc(C(=O)OCC2CCN(CCNS(C)(=O)=O)CC2)c2ccccc21 | inactive
